Anthrax LF prot: anthrax lethal factor protease inhibition; AID 588501; 360,000 compounds, 0.12% hits; inhibition, % at 10 µM; multiplex microsphere protease cleavage assay, LF; P15917
Target sequence (P15917 whole entry, looked up): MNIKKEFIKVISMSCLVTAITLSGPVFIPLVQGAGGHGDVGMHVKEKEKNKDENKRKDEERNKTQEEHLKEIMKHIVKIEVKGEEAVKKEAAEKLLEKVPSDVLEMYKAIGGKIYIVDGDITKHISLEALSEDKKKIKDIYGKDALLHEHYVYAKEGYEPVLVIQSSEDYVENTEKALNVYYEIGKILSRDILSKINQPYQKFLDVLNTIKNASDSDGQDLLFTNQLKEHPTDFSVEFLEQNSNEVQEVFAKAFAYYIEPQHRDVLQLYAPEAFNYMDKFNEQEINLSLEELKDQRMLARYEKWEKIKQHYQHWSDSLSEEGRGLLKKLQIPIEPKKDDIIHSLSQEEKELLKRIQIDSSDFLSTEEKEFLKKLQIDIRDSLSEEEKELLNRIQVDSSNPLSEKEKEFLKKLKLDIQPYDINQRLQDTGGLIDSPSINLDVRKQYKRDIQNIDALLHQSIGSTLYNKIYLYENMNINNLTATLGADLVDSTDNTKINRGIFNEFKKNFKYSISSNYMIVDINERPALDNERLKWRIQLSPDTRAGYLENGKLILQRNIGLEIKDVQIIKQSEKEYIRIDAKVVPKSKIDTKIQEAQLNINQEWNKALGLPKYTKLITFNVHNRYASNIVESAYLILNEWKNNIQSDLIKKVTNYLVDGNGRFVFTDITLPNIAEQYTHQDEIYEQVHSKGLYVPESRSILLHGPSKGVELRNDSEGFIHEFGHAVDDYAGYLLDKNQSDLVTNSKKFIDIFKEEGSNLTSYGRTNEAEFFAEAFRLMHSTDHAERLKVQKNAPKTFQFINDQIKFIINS
SARS 3CLpro inh: SARS-CoV 3CLpro protease inhibition; recombinant SARS-CoV 3CLpro, quenched FRET peptide cleavage; inhibition, % at 6 µM; 290,000 compounds, 0.14% hits; AID 1706; in the data active = inhibition above about 12%
Autofluor counter: counter-screen for toxin protease inhibitors: compound fluorescence; fluorescence intensity (no concentration beside the values); compound autofluorescence counterscreen, microsphere flow cytometry; stronger effect = higher value; 360,000 compounds, 3.1% hits; AID 624483; in the data active = fluorescence intensity above about 16000; inconclusive = no clear call, values can overlap the other calls
BoNT A protease: inhibitors of Botulinum neurotoxin A light chain protease | 360,000 compounds, 0.17% hits | AID 588499 | inhibition, % at 10 µM | multiplex microsphere protease substrate cleavage, flow cytometry
BoNT-F LC inh: blocks Botulinum neurotoxin F light chain protease; Multiplex microsphere protease cleavage assay, flow cytometry; inhibition, % at 10 µM; 360,000 compounds, 0.22% hits; AID 588497; in the data active = inhibition above about 35%, passing the limit was not always enough; inconclusive = no clear call, values can overlap the other calls
CCHFV vOTU inh: CCHFV vOTU protease inhibition; Pep-AMC fluorescence; inhibition, % at 11.5 µM; 370,000 compounds, 0.55% hits; in the data active = inhibition above about 30%
Of the large screens only hits and unclear results are named; the others gave an inactive call. Only some compounds are listed: those with a hit (about 3.9% of all), similar ones and a draw of the others. Cut-off read from the data, not from the text of the source, unless noted: active = inhibition above about 30%; inconclusive = no clear call, values can overlap the other calls; inactive = below that.

O=C(Nc1ccc(Cl)cc1C(=O)NCc1cccnc1)c1ccco1	Autofluor counter 23145, BoNT A protease inconclusive
O=C(Cn1nc(-c2ccccc2)ccc1=O)NCC1CCCO1 (centres undefined)	Autofluor counter 23626
Cc1ccc(-c2cc(-c3nnc(SCC(=O)N4CCOCC4)n3N)[nH]n2)cc1	none (no result: Anthrax LF prot, SARS 3CLpro inh, Autofluor counter, BoNT A protease, BoNT-F LC inh)
O=c1c2ccccc2[nH]c2ccc(F)cc12	none
CC#CCOCC1CN(C)C(=O)O1 (centres undefined)	none (no result: SARS 3CLpro inh)
O=c1[nH]cnc2onc(-c3ccc(F)cc3)c12	none
COc1ccccc1CNC(=O)c1ccc(NS(C)(=O)=O)cc1	none
O=C(CSc1ccc2ccccc2n1)N1CCC(c2noc3ccc(F)cc23)CC1	Autofluor counter 22244
O=c1nc(-c2ccccc2Cl)c2cc(F)ccc2[nH]1	BoNT-F LC inh 51
O=C(Cc1ccc(-c2ccccc2)cc1)NCCN1CCOCC1	none
Cc1ccc(NC(=S)NC(=O)c2ccc(Br)o2)c(C)c1	none
N#CCSc1nc2c(sc(=S)n2Cc2ccco2)c(=O)n1-c1ccc(F)cc1	Autofluor counter 21835
COC(=O)c1sccc1NC(=O)c1cc(C)on1	Autofluor counter 17750, BoNT A protease inconclusive (no result: CCHFV vOTU inh)
CCN1/C(=C/c2ccc3cccc(C)c3[n+]2CC)Sc2ccccc21	BoNT A protease 79
CCc1cc(C(=O)Cc2ccc(F)cc2)c(O)cc1O	none
COc1cc(CNCCc2c[nH]c3ccccc23)cc(OC)c1OC	none (no result: SARS 3CLpro inh)
Cc1ccc(-n2c(SCC(=O)Nc3ccc(Oc4ccccc4)cc3)nnc2-c2ccco2)cc1	none (no result: Anthrax LF prot, SARS 3CLpro inh, Autofluor counter, BoNT A protease, BoNT-F LC inh)
CCCCOC(=O)Nc1cccc(Cl)c1C	Autofluor counter 21233
O=c1[nH]c(O)c(/C=C2\C=NN=C2c2ccccc2)c(=O)[nH]1	Autofluor counter 21773
COc1ccccc1CNc1nc2nc(C)c(Cl)c(=O)n2[nH]1	Autofluor counter 21476, BoNT A protease inconclusive
CCOc1ccc(-c2nn(-c3ccccc3)cc2/C=C2\SC(=S)N(C3CCS(=O)(=O)C3)C2=O)cc1 (centres undefined)	BoNT A protease 36, BoNT-F LC inh 43
COc1ccc(C(C)=O)cc1COC(=O)c1cccc(N(C)C)c1	BoNT-F LC inh 39.2
COC(=O)Cc1c(O)ccn(Cc2cccc3ccccc23)c1=O	Autofluor counter 21316
CC1Cc2ccccc2N1C(=O)CCS(=O)(=O)c1cccs1 (centres undefined)	none
COC(=O)[C@]12C[C@H](CC(=O)NCc3ccccc3)C(=O)N(CCc3ccc(OC)c(OC)c3)C1=C[C@H](C1CCCC1)O[C@@H]2C	none (no result: Anthrax LF prot, SARS 3CLpro inh, Autofluor counter, BoNT A protease, BoNT-F LC inh)
COc1ccc(Br)cc1CNCCSc1nnnn1C	Autofluor counter 22723
COCn1c(-c2cccc(Br)c2)nc2ccccc21	Autofluor counter 19656, BoNT A protease inconclusive
FC(F)(F)c1cccc(Cn2nnnc2-c2cccc(C(F)(F)F)c2)c1	Autofluor counter 24655, BoNT A protease inconclusive
CC(=O)Nc1ccc(S(=O)(=O)Nc2nnc(C(C)C)s2)cc1	Autofluor counter 16628
O=C(COC(=O)C1CC1)Nc1nc(-c2ccc(F)c(F)c2)cs1	BoNT-F LC inh inconclusive (no result: SARS 3CLpro inh)
O=C(CCCCCNS(=O)(=O)c1ccc(Br)cc1)NCCN1CCOCC1	none
Cc1ccc(C)c(NC(=S)NNC(=O)c2csc(C)c2C)c1	none
Cc1cc(/C=C2\SC(=O)N(C)C2=O)c(C)n1-c1ccc(O)cc1	BoNT-F LC inh inconclusive
CCN(c1ccc(NC(=O)COC(=O)c2ccc(S(=O)(=O)N3CCCC3)cc2)cc1)C(C)C	Autofluor counter 24507
Nn1c(SCC(=O)Nc2ccccc2-c2ccccc2)nnc1-c1n[nH]c2c1CCC2	none (no result: Anthrax LF prot, SARS 3CLpro inh, Autofluor counter, BoNT A protease, BoNT-F LC inh)
Cc1ccc2ncnc(Nc3ccccc3)c2c1	none
COc1ccc(/C(O)=C(\C#N)c2nc3ccccc3n2C)cc1OC	Autofluor counter 21521, BoNT A protease inconclusive
CCCOc1ccccc1C1CC(=O)Nc2cc3c(cc21)OCCO3 (centres undefined)	none (no result: CCHFV vOTU inh)
COc1ccc(CNC(=O)c2sc3nc(C)c(Cl)c(C)c3c2N)cc1	none (no result: Anthrax LF prot, SARS 3CLpro inh, Autofluor counter, BoNT A protease, BoNT-F LC inh)
Cc1cccc(C)c1N1C(=O)C2ON(c3ccccc3)C(c3ccncc3)C2C1=O (centres undefined)	Autofluor counter 22531, BoNT A protease inconclusive
COCCCN1C(=O)C(CC(=O)NCCCN(C)C)CC(C(=O)N2CCCCCC2)=C1C (centres undefined)	none (no result: SARS 3CLpro inh)
Cc1noc(C)c1C(=O)Nc1sc(C)c(-c2ccccc2)c1C#N	Autofluor counter 22924, BoNT A protease inconclusive
O=C(CSc1nnc2ncccn12)N1CCCCCC1	Autofluor counter 23133
CCN(CC)CCn1c(=N)n(CCOc2ccccc2)c2ccccc21	Autofluor counter 25371, BoNT A protease inconclusive
CCOC(=O)COc1ccc(C(=O)NC2CCCCC2)cc1	Autofluor counter 20056, BoNT A protease inconclusive (no result: CCHFV vOTU inh)
O=C1CSC(c2cn(-c3ccccc3)nc2-c2cc3ccccc3o2)N1Cc1ccccc1 (centres undefined)	none
Cc1ccc(NC(=O)CSc2nnc(-c3cnccn3)n2Cc2ccco2)cc1	Autofluor counter 17381
COc1ccc(/C=C2\CC3(OC(=O)c4ccco4)CCCN2C3)cc1 (centres undefined)	none (no result: Anthrax LF prot, SARS 3CLpro inh, Autofluor counter, BoNT A protease, BoNT-F LC inh)
CSC1=C(C#N)C(c2ccccc2C)C(C#N)=C(N)N1 (centres undefined)	Autofluor counter 23095, BoNT A protease inconclusive
CCC(C)NC(=O)COC(=O)c1cc([N+](=O)[O-])ccc1Sc1nc(C)cs1 (centres undefined)	none
CCC(CO)NCc1ccc(OC2CCCC2)cc1 (centres undefined)	Autofluor counter 23277
COc1nsnc1N1CCOCC1	none
CCOC(=O)C(=CNc1cc(C)ccc1[N+](=O)[O-])C(=O)OCC	BoNT-F LC inh inconclusive
O=C(NCc1ccc2c(c1)OCO2)c1ccc2c(c1)S(=O)(=O)c1ccccc1C2=O	none (no result: SARS 3CLpro inh)
O=Cc1ccc(N2CCN(S(=O)(=O)c3ccc4c(c3)CC(=O)N4)CC2)cc1	none (no result: SARS 3CLpro inh)
Cc1nc2ccc(NC(=O)c3ccc(F)cc3Cl)cc2c(=O)[nH]1	none (no result: Anthrax LF prot, SARS 3CLpro inh, Autofluor counter, BoNT A protease, BoNT-F LC inh)
CCOc1ccc(C(=O)/C=C/c2cn(CN3CCN(C)CC3)c3ccccc23)cc1	none
CCOc1ccc(-c2noc(CCCC(N)=O)n2)cc1OC	Autofluor counter 22255
COc1ccc(OC)c(NC(=O)C2C3C=CC(C3)C2C(=O)NCc2ccccn2)c1 (centres undefined)	Autofluor counter 21062
O=C(/C=C/c1c(Cl)cccc1Cl)NCCc1ccccc1	Autofluor counter 20277
COc1ccc(C2C(=O)N(C3CCCCC3)CC(=O)N2C2CCCC2)cc1 (centres undefined)	none
CCN(CC)c1ccc2cc(-c3nc(-c4cc5ccccc5oc4=O)cs3)c(=O)oc2c1	Anthrax LF prot 47, BoNT A protease 87 (no result: SARS 3CLpro inh)
Cn1c(=O)[nH]c2c(Br)nccc21	none (no result: Anthrax LF prot, SARS 3CLpro inh, Autofluor counter, BoNT A protease, BoNT-F LC inh)
Cc1ccc(SCc2nc3ccccc3[nH]2)cc1	Autofluor counter 20672
Cc1ccc2c(C(=O)CNc3nncs3)c(C)[nH]c2c1	none

Screens: PubChem BioAssay, several laboratories
